ERK AVP inh: qHTS Assay for Inhibitors of the ERK Signaling Pathway using a Homogeneous Screening Assay; HEK293-V1b, vasopressin-stimulated pERK AlphaScreen; Potency, µM (series often up to 57.5 µM), hits mostly inhibitors; actives 0.99% (n = 72,000); AID 995, 2007; further: nearly all actives have a fitted effect of over 55% in size
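HEK293 cells stably expressing V1b receptor, preincubated 30 min at 37 °C with compound, then stimulated 5 min with 25 nM vasopressin. Phospho-ERK by AlphaScreen SureFire after 5 h RT; normalized to DMSO and vasopressin; AC50 by Hill fit.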
HEK293 cAMP ctrl: qHTS Assay for Agonists of the Thyroid Stimulating Hormone Receptor: Activators of Intracellular cAMP Concentrations in Parental HEK 293; parental HEK293 CNG cAMP sensor, membrane potential fluorescence; Potency, µM (top dose mostly 57.1 µM), hits mostly activators; actives 2.5% (n = 73,000); further: nearly all actives have a fitted effect of over 55% in size
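Counterscreen for endogenous-receptor signalling: CNG-channel HEK 293 cells report cAMP rise by membrane depolarization. After 60 min dye equilibration with 100 uM RO 20-1724, compounds incubated 30 min before bottom-read fluorescence at 590 nm.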
Tau fil binding: qHTS Assay for Tau Filament Binding; recombinant tau filaments, thioflavin S fluorescence, 15 h; filaments grown with octadecylsulfate alongside compound; Potency, µM (doses to about 57.1 µM); actives 2% (n = 71,000);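 further: actives lower thioflavin S fluorescence by blocking filaments or displacing dye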
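His-tagged recombinant human tau (exons 2, 3, 10; 1 uM final) fibrillized with 30 uM sodium octadecylsulfate, 15 h at 37 C, in pH 7.4 HEPES buffer with 10 uM thioflavine S and 5 mM DTT. Reduced ThS fluorescence (450/510 nm) marks activity.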
TSHR agonist: qHTS Assay for Agonists of the Thyroid Stimulating Hormone Receptor. Thyrotropin receptor (Homo sapiens), P16473. HEK293-CNG-TSHR cells (CNG channel as cAMP sensor), membrane potential dye, cAMP. Potency, µM (doses to about 57.1 µM), usual class: activators. actives 0.48% (n = 73,000). AID 926, 2007; active means well fitted activation curve with a large enough effect in the main read-out, with a control signal flat, not every such curve was filed as active; inconclusive means small, poorly fitted or top-dose-only effect, or a change in a side signal; inactive means no such curve, though single readings can be large or run the other way; reference of the percent scale not stated here;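 further: the control signal comes from parental cells without the receptor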
Target sequence (P16473 whole entry, looked up): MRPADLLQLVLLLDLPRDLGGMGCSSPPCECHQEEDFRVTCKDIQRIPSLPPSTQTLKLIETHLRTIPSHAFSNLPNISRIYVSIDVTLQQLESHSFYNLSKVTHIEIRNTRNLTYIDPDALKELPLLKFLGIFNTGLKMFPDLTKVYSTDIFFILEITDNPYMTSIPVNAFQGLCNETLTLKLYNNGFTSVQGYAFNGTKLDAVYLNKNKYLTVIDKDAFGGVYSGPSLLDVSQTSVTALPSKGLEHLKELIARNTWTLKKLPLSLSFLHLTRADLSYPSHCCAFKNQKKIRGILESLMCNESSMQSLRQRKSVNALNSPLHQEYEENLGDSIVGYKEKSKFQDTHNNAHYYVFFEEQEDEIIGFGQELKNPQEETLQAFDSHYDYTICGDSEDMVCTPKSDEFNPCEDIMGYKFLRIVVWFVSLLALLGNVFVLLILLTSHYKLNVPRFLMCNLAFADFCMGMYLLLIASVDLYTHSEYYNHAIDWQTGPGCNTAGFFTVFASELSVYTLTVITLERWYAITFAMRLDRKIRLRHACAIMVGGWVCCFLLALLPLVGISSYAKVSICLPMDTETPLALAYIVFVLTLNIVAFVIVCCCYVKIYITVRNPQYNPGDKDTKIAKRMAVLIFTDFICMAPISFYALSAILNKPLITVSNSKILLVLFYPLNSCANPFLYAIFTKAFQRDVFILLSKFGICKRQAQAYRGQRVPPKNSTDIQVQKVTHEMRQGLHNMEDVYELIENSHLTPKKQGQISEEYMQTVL
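HEK 293 cells stably expressing TSHR and a modified CNG channel, with CNG-only parental cells as counterscreen, were preloaded 60 min at room temperature with membrane potential dye containing 100 uM RO 20-1724. Compound exposure was 30 min, and depolarization was read as fluorescence at 590 nm.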
CRE-bla Fsk: Cell signaling CRE-BLA (Fsk stim); CHO CRE-bla reporter (cAMP response element driving beta-lactamase), forskolin EC10, beta-lactamase ratio; Potency, µM (highest dose often 38.2 µM), actives largely listed as activators; actives 2.5% (n = 71,000); active means well fitted activation curve with a large enough effect in the signal ratio, with a control signal flat, not every such curve was filed as active; inconclusive means small, poorly fitted or top-dose-only effect, or effect the other way, or a change in a side signal; the % refers to the signal ratio
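qHTS titration format; CRE-bla CHO reporter; stimulus EC10 NKH 477, a water-soluble forskolin. Read: CCF4 460/530 nm ratio. Potency expressed as AC50 for activators or inhibitors.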
A number is an active result; ! = a repeat was not active; [ ] = another dose, or the depositor's remark. This is a sample that favours compounds with a hit; in the whole collection about 7.6% have one here. Unless noted, the call rests on the fitted dose curve; in most records, active means well fitted curve in the direction sought with a large enough effect; inconclusive means small, poorly fitted or top-dose-only effect, or another doubt; inactive means no such curve, though single readings can be large; an effect the other way counts as inactive or inconclusive.

Results for O=C(OCc1nnc(-c2ccccc2)o1)c1ccc2c(c1)OCO2 ?
ERK AVP inh: inactive; HEK293 cAMP ctrl: 40µM; Tau fil binding: inactive; TSHR agonist: inconclusive; CRE-bla Fsk: inactive

How did COc1cccc(-c2nn(C)c3sc(C(=O)NCc4ccc5c(c4)OCO5)cc23)c1 do in these assays?
ERK AVP inh: inactive; HEK293 cAMP ctrl: inactive; Tau fil binding: inactive; TSHR agonist: inactive; CRE-bla Fsk: 2.5µM

How did CCOC(=O)c1c(NC(=O)c2ccoc2C)sc2c1CCC2 do in these assays?
ERK AVP inh: inactive; HEK293 cAMP ctrl: inconclusive; Tau fil binding: inactive; TSHR agonist: inconclusive; CRE-bla Fsk: inconclusive

How did COc1ccccc1N=c1oc2cc(O)ccc2cc1C(=O)NCC1CCCO1 (stereo not given) do in these assays?
ERK AVP inh: inconclusive; HEK293 cAMP ctrl: 1.58µM; Tau fil binding: inactive; TSHR agonist: inconclusive; CRE-bla Fsk: 10µM

What do the screens show for `Clc1ccc2c(N3CCCC3)ccnc2c1`?
ERK AVP inh: inactive; HEK293 cAMP ctrl: inactive; Tau fil binding: 20µM; TSHR agonist: inactive; CRE-bla Fsk: inconclusive

How did CN(C)c1ccc(N/C=C/C(=O)c2ccccc2)cc1 do in these assays?
ERK AVP inh: inconclusive; HEK293 cAMP ctrl: inactive; Tau fil binding: 15.8µM; TSHR agonist: inactive; CRE-bla Fsk: inactive

Results for CCC/C=C(\CCC)C(NP(=O)(c1ccccc1)c1ccccc1)c1ccc(C(F)(F)F)cc1 (stereo not given) ?
ERK AVP inh: inactive; HEK293 cAMP ctrl: 3.98µM; Tau fil binding: inconclusive; TSHR agonist: inconclusive; CRE-bla Fsk: inactive

How did COC(=O)C1(CC(C)C)C=C2C(=C(C)C(=O)C2C)CN1 (stereo not given) do in these assays?
ERK AVP inh: inactive; HEK293 cAMP ctrl: inactive; Tau fil binding: inactive; TSHR agonist: inactive; CRE-bla Fsk: inactive

What do the screens show for `Oc1[nH]c2ccccc2c1C=Nc1ccc2c(c1)OCCO2`?
ERK AVP inh: 20µM; HEK293 cAMP ctrl: inactive; Tau fil binding: inconclusive; TSHR agonist: inactive; CRE-bla Fsk: inactive

How did CCC(=O)OCC(=O)C1(OC(=O)CC)C(C)CC2C3C(Cl)CC4=CC(=O)C=C[C@@]4(C)C3C(O)C[C@@]21C (stereo not given in full) do in these assays?
ERK AVP inh: inactive

How did CCC(c1nnc(SCC(=O)Nc2ccc(C(=O)Nc3ccccc3OC)cc2)o1)N(C)C (stereo not given) do in these assays?
ERK AVP inh: inactive; HEK293 cAMP ctrl: inactive; Tau fil binding: 20µM; TSHR agonist: inactive; CRE-bla Fsk: inconclusive

How did Cn1c(=O)c2c(nc(CN3CCN(c4ccccc4)CC3)n2CCc2ccccc2)n(C)c1=O do in these assays?
ERK AVP inh: inactive; HEK293 cAMP ctrl: inconclusive; Tau fil binding: inactive; TSHR agonist: inconclusive; CRE-bla Fsk: inactive

Results for CCOC(=O)N1CCC(NC(=O)c2cccc3c2C(=O)N(c2ccc(OC)cc2)C3)CC1 ?
ERK AVP inh: inactive; HEK293 cAMP ctrl: inactive; Tau fil binding: inactive; TSHR agonist: inactive; CRE-bla Fsk: 5µM

What do the screens show for `COc1ccc(C2=NOC(C(=O)Nc3cc(Br)ccc3O)C2)cc1OC` (stereo not given)?
ERK AVP inh: 10µM; HEK293 cAMP ctrl: inactive[2.29 µM]; Tau fil binding: inactive; TSHR agonist: inactive; CRE-bla Fsk: 16µM

Results for CCC(c1nnnn1CCc1ccccc1)N(Cc1ccco1)Cc1cc2cc(C)cc(C)c2[nH]c1=O (stereo not given) ?
ERK AVP inh: inactive; HEK293 cAMP ctrl: 12.6µM; Tau fil binding: inactive; TSHR agonist: inconclusive; CRE-bla Fsk: inactive

How did CCC1=C2CC[C@H]3C(=O)N(C)C(=O)[C@H]3[C@H]2[C@@]2(C)C(=NCc3ccccc3)OC(=O)N2C1=O do in these assays?
ERK AVP inh: inactive

How did COc1ccccc1N1CCN(CCCNc2cc(=O)n(C)c(=O)n2C)CC1 do in these assays?
ERK AVP inh: inactive; HEK293 cAMP ctrl: 12.6µM!; Tau fil binding: inactive; TSHR agonist: inconclusive; CRE-bla Fsk: inactive

Results for Nc1ccc([N+](=O)[O-])c(N)c1 ?
ERK AVP inh: inactive; HEK293 cAMP ctrl: inactive; Tau fil binding: inactive; TSHR agonist: inconclusive; CRE-bla Fsk: inactive

Results for O=C(Nc1ccc2c(c1)OCO2)c1cc2ncc(Br)cn2n1 ?
ERK AVP inh: inconclusive; HEK293 cAMP ctrl: inactive; Tau fil binding: 25µM; TSHR agonist: inactive; CRE-bla Fsk: inactive

Results for Oc1c(C(O)(c2ccccc2)c2ccc3ccccc3c2O)ccc2ccccc12 ?
ERK AVP inh: inactive[11.5 µM]; HEK293 cAMP ctrl: inactive[11.4 µM]; Tau fil binding: 1.26µM; TSHR agonist: inactive[11.4 µM]; CRE-bla Fsk: inactive[7.6 µM]
